Source: PubChem (Broad Institute)
DUX4 inh: inhibitors of DUX4-driven ZSCAN4 reporter expression, primary screen, 293T cells, Gaussia and Italica luciferase. 293T-iDUX4 ZSCAN4-Gaussia luciferase reporter, 24 h; hits give low values. activity change, negative = inhibition, % (no concentration beside the values). actives 0.8% (n = 37,000);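 active means mean inhibition of at least 10% in the main channel, exceeding the control channel by a set limit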;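 further: 0% = median of neutral control wells and -100% = median of positive control wells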
An asterisk follows results filed as active; ! = not active in a repeat. Many of the other results were omitted from the sample, so hits are more common in it than they were.

SMILES	DUX4 inh
O=C(Nc1cccc(F)c1)N1CCCCN2[C@H](C1)[C@@H](c1ccc(-c3ccncc3)cc1)[C@@H]2CO	7
COc1ccc2c3c([nH]c2c1)[C@H](CO)N(Cc1ccc(Cl)cc1)CC31CN(S(C)(=O)=O)C1	-45*
CCN1[C@@H]2Cn3c(ccc(-c4cccc(F)c4)c3=O)[C@H]1[C@@H](C(=O)N(C)C)[C@@H]2CO	3
CN(C)C(=O)C[C@@H]1CC[C@H]2[C@@H](COC[C@H](O)CN2Cc2ccc(C(F)(F)F)cc2)O1	4
O=C(C[C@H]1C[C@@H]2c3cc(NC(=O)CC4CC4)ccc3O[C@@H]2[C@H](CO)O1)NCc1cccc(F)c1	-4
O=C(C[C@H]1C[C@@H]2c3cc(NC(=O)CC4CC4)ccc3O[C@@H]2[C@@H](CO)O1)NCCc1ccccc1	-3
Cc1cccc(-c2ccc([C@H]3[C@@H](CO)N4CCCCN(CCC(F)(F)F)C[C@H]34)cc2)c1	-39*
O=C(c1ccncc1)N1C[C@@H]2N[C@H](C1)C2c1ccc(/C=C/c2ccccc2)cc1 (some centres not stated)	2
C/C=C/c1ccc([C@H]2[C@@H](CO)N3CCCCN(C(=O)Nc4ccc(F)cc4)C[C@@H]23)cc1	15
CC(C)CC#Cc1ccc([C@@H]2[C@H]3CN(S(=O)(=O)Cc4ccccc4)CCCCN3[C@H]2CO)cc1	-2
CC(C)NC(=O)N1CCCCN2[C@H](C1)[C@@H](c1ccc(C#Cc3ccccc3F)cc1)[C@@H]2CO	-47*
CC(C)[C@@H]1C(=O)N[C@@H](c2ccccc2)CC=CC[C@@H](C)Oc2ccccc2C(=O)N1C (mixture of isomers)	1
COc1cccc(-c2ccc3c(c2)[C@@H]2[C@@H](CCN2C(=O)Cc2ccccc2)[C@H](CO)N3)c1	5
OC[C@@H]1[C@@H](c2ccc(C#Cc3cccnc3)cc2)[C@H]2CN(Cc3ccccc3F)CCCCN12	-45*
CC=Cc1ccc2n(c1=O)C[C@H]1[C@H](CO)[C@@H](C(=O)NCCC)[C@@H]2N1CC1CC1 (mixture of isomers)	10
CN1[C@H](C(=O)NCCN2CCCC2)[C@@H](CO)[C@@H]2Cn3c(ccc(/C=C/c4ccccc4)c3=O)[C@@H]21	3
O=C(C[C@H]1C=C[C@@H](NC(=O)C2CC2)[C@@H](CO)O1)NCc1ccncc1	7
C[C@@H](O)C#Cc1ccc([C@H]2[C@@H](CO)N3CCCCN(C(=O)c4ccc5c(c4)OCO5)C[C@H]23)cc1	-32*
CO[C@H](CN(C)S(=O)(=O)c1ccccc1)[C@@H](C)CN(Cc1ccccc1Cl)[C@H](C)CO	4
O=S(=O)(c1ccccc1)N1CC2(C1)[C@@H](c1ccccc1)[C@@H](CO)N2CC1CC1	-5
O=C(c1cccc(F)c1)N1CC[C@@H]2[C@H](CO)Nc3ccc(C#Cc4ccc(F)cc4)cc3[C@@H]21	-42*
C[C@H]1CN([C@@H](C)CO)C(=O)CCCn2nncc2CO[C@@H]1CN(C)Cc1ccc(C(F)(F)F)cc1	-4
C(=C\c1ccc(C2[C@@H]3CN(Cc4nccs4)C[C@H]2N3)cc1)/c1ccccc1 (some centres not stated)	-32*!
CC(C)(O)C#Cc1ccc([C@H]2[C@H]3CN(Cc4ccccc4F)CCCCN3[C@H]2CO)cc1	3
C(=C\c1ccc(C2[C@@H]3CN(Cc4cccnc4)C[C@H]2N3)cc1)/c1ccccc1 (some centres not stated)	-45*!
SMILES	DUX4 inh
c1cncc(-c2ccc(C3[C@@H]4CN(Cc5ccc6c(c5)OCO6)C[C@H]3N4)cc2)c1 (some centres not stated)	-34*!
Cc1ccccc1-c1ccc([C@H]2[C@H](CO)N3CCCCN(S(C)(=O)=O)C[C@@H]23)cc1	17
COc1ccc(NC(=O)Nc2ccc3c(c2)[C@@H]2C[C@@H](CC(=O)N[C@@H](C)c4ccccc4)O[C@H](CO)[C@@H]2O3)cc1	4
Cc1cccc(S(=O)(=O)N(C)C[C@H]2OCc3ccccc3-c3ccccc3C(=O)N([C@@H](C)CO)C[C@H]2C)c1	3
CO[C@H]1CN(C)C(=O)c2ccc(NC(C)=O)cc2OC[C@@H](C)N(Cc2cccnc2)C[C@@H]1C	0
N#Cc1ccc(-c2ccc3c(c2)[C@H]2[C@H](CCN2C(=O)CN2CCOCC2)[C@@H](CO)N3)cc1	23
C[C@@H]1CN([C@H](C)CO)C(=O)c2c(c3ccccc3n2C)-c2ccccc2CO[C@H]1CN(C)Cc1ccc(C(F)(F)F)cc1	3
COc1cccc(S(=O)(=O)N2CCCCN3[C@H](CO)[C@H](c4ccc(C#CC5CC5)cc4)[C@@H]3C2)c1	-1
CCC(=O)N1CC[C@@H]2[C@@H](CO)N(C)c3ccc(-c4cccc(F)c4)cc3[C@@H]21	10
O=C(c1cccnc1)N1C[C@@H]2N[C@H](C1)C2c1ccc(-c2ccccc2)cc1 (some centres not stated)	11
N#Cc1ccc(-c2ccc([C@@H]3[C@H](CO)N4C(=O)CN(C(=O)Cc5ccccc5)C[C@@H]34)cc2)cc1	-2
O=C(C[C@H]1C[C@@H]2c3cc(NC(=O)Cc4ccncc4)ccc3O[C@@H]2[C@H](CO)O1)NCC1CC1	1
CN(C)C(=O)c1ccc(-c2ccc([C@@H]3[C@@H](CO)N4CCCCN(CCC(F)(F)F)C[C@H]34)cc2)cc1	7
CN(C)CC(=O)N1CC[C@@H]2[C@H]1c1cc(Br)ccc1N(C)[C@H]2CO	9
COc1ccccc1CN(C)C[C@@H]1OCc2ccccc2-c2c(n(C)c3ccccc23)C(=O)N([C@@H](C)CO)C[C@@H]1C	-32*
COc1ccc(S(=O)(=O)N[C@H]2CC[C@@H](CC(=O)O)O[C@H]2CO)cc1	0
O=C(O)[C@@H]1[C@@H](CO)[C@@H]2Cn3c(ccc(-c4ccc(F)cc4)c3=O)[C@@H]2N1C(=O)Nc1ccccc1	4
O=C(C[C@@H]1C[C@@H]2c3cc(NC(=O)Nc4ccc(C(F)(F)F)cc4)ccc3O[C@@H]2[C@@H](CO)O1)NCc1ccc2c(c1)OCO2	-7
Cc1cccc(-c2ccc([C@@H]3[C@@H](CO)N4CCCCN(CCC(F)(F)F)C[C@H]34)cc2)c1	14
COc1ccc2c3c([nH]c2c1)[C@H](CO)N(Cc1ccncc1)CC31CN(S(C)(=O)=O)C1	9
O=C([C@H]1[C@H](CO)[C@H]2Cn3c(ccc(C4=CCCC4)c3=O)[C@H]2N1Cc1nccs1)N1CCCCC1	-4
Cc1ccccc1-c1ccc([C@H]2[C@H](CO)N3CCCCN(S(=O)(=O)c4ccc(F)cc4)C[C@@H]23)cc1	-56*
CNC(=O)C[C@H]1CC[C@@H]2[C@H](COC[C@@H](O)CN2Cc2ccc(Cl)c(Cl)c2)O1	5
CN1c2ccc(C#Cc3ccccc3F)cc2[C@H]2[C@H](CCN2C(=O)c2cnccn2)[C@H]1CO	-29*
CC(C)CC#Cc1ccc([C@@H]2[C@H]3CN(S(=O)(=O)c4ccc(F)cc4)CCCCN3[C@H]2CO)cc1	-22*
C[C@@H]1CN([C@@H](C)CO)C(=O)c2cc(C#CCN(C)C)cnc2O[C@@H]1CN(C)C(=O)Nc1cccc(F)c1	2
C[C@@H]1CN([C@H](C)CO)C(=O)c2c(c3ccccc3n2C)-c2ccccc2CO[C@@H]1CN(C)Cc1ccncc1	-1
CN(C)C(=O)c1ccc(-c2ccc(C3[C@@H]4CN(Cc5ccc6c(c5)OCO6)C[C@H]3N4)cc2)cc1 (some centres not stated)	-30*!
